From ChEMBL document CHEMBL3433997, “St. Jude Leishmania screening dataset” (2016)

Tests used:
Format in all cases: functional
[1] = molecular target: Solute carrier family 2, facilitated glucose transporter member 1 (Homo sapiens) (UniProt P11166); assay: ST_JUDE_LEISH: Cytotoxicity at 2uM final concentration against transgenic Leishmania Mexicana promastigotes LmGLUT1 that are glucose transport deficient and complemented with the human glucose transporter GLUT1. Activity is measured by DNA content using SYBR green in vitro
Sequence of Solute carrier family 2, facilitated glucose transporter member 1 (Homo sapiens) (P11166 whole entry): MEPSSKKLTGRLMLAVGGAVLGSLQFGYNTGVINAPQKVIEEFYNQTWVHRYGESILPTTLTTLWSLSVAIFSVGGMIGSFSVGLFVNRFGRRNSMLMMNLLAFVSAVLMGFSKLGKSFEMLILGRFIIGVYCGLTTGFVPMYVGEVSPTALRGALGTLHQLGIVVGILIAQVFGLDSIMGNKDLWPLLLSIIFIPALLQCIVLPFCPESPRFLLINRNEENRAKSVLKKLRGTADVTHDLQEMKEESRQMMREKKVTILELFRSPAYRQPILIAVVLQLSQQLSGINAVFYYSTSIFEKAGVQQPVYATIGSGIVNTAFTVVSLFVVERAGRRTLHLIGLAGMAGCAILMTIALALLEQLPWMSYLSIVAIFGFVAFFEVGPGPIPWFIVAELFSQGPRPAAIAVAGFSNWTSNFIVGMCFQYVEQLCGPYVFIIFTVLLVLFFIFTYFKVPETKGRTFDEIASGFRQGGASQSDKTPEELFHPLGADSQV

[2] = molecular target: Hexose transporter 1 (Plasmodium falciparum) (UniProt O97467); assay: ST_JUDE_LEISH: Cytotoxicity at 2uM final concentration against transgenic Leishmania Mexicana promastigotes LmPfHT that are glucose transport deficient and complemented with the Plasmodium falciparum hexose transporter. Activity is measured by DNA content using SYBR green in vitro
[3] = molecular target: Glucose transporter (Leishmania mexicana) (UniProt O61059); assay: ST_JUDE_LEISH: Cytotoxicity at 2uM final concentration against transgenic Leishmania Mexicana promastigotes LmGT2 that are glucose transport deficient and complemented with the L. Mexicana glucose transporter 2. Activity is measured by DNA content using SYBR green in vitro

| Compound | inhibition [1] [%] | inhibition [2] [%] | inhibition [3] [%] |
| --- | --- | --- | --- |
| COc1ccc(NC(=O)Nc2cc(C)nc3ccccc23)cc1Cl | 9.47 | 8.02 | 7.39 |
| COc1cc(OC)cc(C(=O)Nc2cccc(-c3cn4ccc(C)cc4n3)c2)c1 | 6.3 | 2.27 | 5.98 |
| O=C(CN1CCCCC1)Nc1ccc(Nc2nccc(NCC(O)c3ccccc3)n2)cc1 (stereo unspecified) | 11.7 | 9.59 | 7.17 |
| Cc1nnsc1C(=O)Nc1cccc(-c2ccc(-c3nc4cc(F)ccc4[nH]3)s2)c1 | 1.06 | 0.37 | -2.44 |
| CC(=O)N/N=C/[C@H](CCc1ccccc1)NC(=O)[C@H](CC(C)C)NC(=O)c1ccc(OCCN2CCOCC2)cc1 | 2.92 | 6.88 | 3.05 |
| CN(CCCc1c[nH]c2ccccc12)CCC1CCC(NC(=O)/C=C/c2ccc(Cl)c(Cl)c2)CC1 (stereo unspecified) | 3.61 | 2.63 | 1.8 |
| CCN(CC)C(=O)C1CCCN(C(=O)Nc2cc(C(F)(F)F)cc(C(F)(F)F)c2)C1 (stereo unspecified) | 0.66 | 0.55 | -2.05 |
| COc1ccc(CCNCCCCCCNCCc2ccc(-c3ccccc3)cc2)cc1OC | 92.8 | 94.9 | 49.7 |
| CCN(CCCNc1nc(=S)[nH]c2cc(OC)c(OC)cc12)c1ccccc1 | -0.4 | -1.25 | -4.13 |
| Nc1ncc(-c2ccc(F)cc2)cc1-c1nc2ccc(Cl)cc2[nH]1 | 4.48 | 5.54 | 2.11 |
| COc1cccc(NC(=O)Nc2ccc(C)c(-c3ccc(C(=O)Nc4ccncc4)cc3)c2)c1 | -1.55 | -1.72 | -0.17 |
| C=CCn1c(Sc2ccc(C#N)c([N+](=O)[O-])c2)nnc1-c1ccc(OC)cc1 | 4.25 | 6.95 | 3.25 |
| OC1CCN(c2cc(-c3ccccn3)nc(-c3ccccn3)n2)CC1 | -1.43 | 2.02 | -4.46 |
| Clc1ccc(-c2cnc3ccc(NCc4ccncc4)nn23)cc1 | 2.08 | 0.84 | -0.5 |
| COc1ccc2ncc(F)c(CCN3CCC(CNCc4cccc5c4OCO5)CC3)c2n1 | 2.01 | 1.39 | 3.27 |
| CNCCNCc1ccc(-c2ccc(-c3nc4cccc(C)c4[nH]3)s2)cc1 | 2.93 | 2.48 | 3.92 |
| COc1ccc2ncc(F)c(CCN3CCC4(CC3)COC(c3cc5c(cn3)OCCO5)=N4)c2n1 | 10.3 | 7.42 | -0.24 |
| C=CCOC(=O)N1CCC(CNCc2cccc(-c3cccc(-c4nc5ccccc5[nH]4)c3)c2)C1 (stereo unspecified) | -1.85 | 5.8 | 0.62 |
| CCSc1nnc(C2CCCN(CC(=O)Nc3cc(C(F)(F)F)ccc3Cl)C2)n1CC (stereo unspecified) | 8.8 | 8.79 | 8.67 |

| Compound | inhibition [1] [%] | inhibition [2] [%] | inhibition [3] [%] |
| --- | --- | --- | --- |
| Cc1c(S(=O)(=O)Nc2ccc3nccc(N4CC(C)NC(C)C4)c3c2)sc2ccc(Cl)cc12 (stereo unspecified) | 5.22 | 6.03 | 3.81 |
| O=C(Nc1cccc(-c2ccc(-c3nc4cc(C(F)(F)F)ccc4[nH]3)cc2)c1)c1ccoc1 | -0.21 | 1.44 | 0.98 |
| CS(=O)(=O)c1ccc(-n2nc(C(F)(F)F)cc2-c2ccc(C=NOCC(=O)O)o2)cc1 | 1.5 | 2.45 | -0.38 |
| COc1ccc(CNCc2ccc(F)cc2)cc1-c1ccc(S(=O)(=O)NCCN2CCCC2)s1 | 2.3 | 3.11 | 5.96 |
| O=C(NC(CCCN1CCC2(CC1)OCc1ccccc12)c1ccc(Cl)c(Cl)c1)c1cc(C(F)(F)F)cc(C(F)(F)F)c1 (stereo unspecified) | 1.7 | 0.26 | -2.79 |
| CN(C)Cc1ccc(CNC2CCN(Cc3ccccc3Cl)CC2)cc1 | 18.4 | 13.8 | 13.4 |
| CCCC(C(=O)OCCN(CC)CC)(c1ccc(Cl)cc1)c1ccc(Cl)cc1 | 4.77 | 5.49 | 7.04 |
| COc1cc2c(Nc3cccc(NC(=O)c4ccccc4)c3)ncnc2cc1OCCCN1CCOCC1 | 0.63 | 2.08 | 0.27 |
| CCCNC(=O)C1Cc2cc(OC)c(OC)cc2C2(N1)C(=O)N(Cc1cccc(OC)c1)c1ccccc12 (stereo unspecified) | -1.15 | 0.36 | -0.47 |
| CC(=O)Nc1ncc(C(=O)Nc2cccc(-c3cccc(-c4nc5cc(F)ccc5[nH]4)c3)c2)s1 | 1.74 | 2.62 | 1.65 |
| CC1CCN(C(=O)[C@H](Cc2c[nH]c3ccccc23)NS(=O)(=O)c2ccc(Cl)cc2)CC1 | 1.32 | 2.42 | 13.7 |
| CCc1c(CCNCCCCCCNCCc2ccc(OC)c(OC)c2CC)ccc(OC)c1OC | 8.52 | 7.29 | 6.3 |
| COc1ccc(-c2cc(-c3nc4cc(C(=O)N5CCOCC5)ccc4[nH]3)c(=O)n(C)c2)cc1OC | 2.76 | 0.74 | 0.91 |
| CCc1ccc(OCCCON2C(=N)N=C(N)NC2(C)C)cc1 | -1.61 | 1.92 | 3.21 |
| O=C(Nc1ccc(Cn2ncc(N3CCCNCC3)c(Cl)c2=O)cc1)Nc1cccc(Oc2ccccc2)c1 | 2.36 | 2.39 | 1.79 |
| COc1ccc(CNC2CCN(C)CC2)cc1-c1ccc(S(=O)(=O)NCCc2ccccn2)s1 | -2.94 | -0.03 | 0.29 |
| CCCc1c(C(=O)OCC)c2cc(O)ccc2n1-c1ccc(OC)cc1 | 5.29 | 6.77 | 4.32 |
| OC(CNc1ccnc(Nc2ccccc2)n1)c1cccc(C(F)(F)F)c1 (stereo unspecified) | 4.65 | 4.22 | 0.68 |
